{"source": "the supplement of paper PMC8728848", "binders": {"B1": {"name": "BC2L-A (Burkholderia cenocepacia), Q1BKJ8_BURCA (protein)", "chain": "ADSQTSSNRAGEFSIPPNTDFRAIFFANAAEQQHIKLFIGDSQEPAAYHKLTTRDGPREATLNSGNGKIRFEVSVNGKPSATDARLAPINGKKSDGSPFTVNFGIVVSEDGHDSDYNDGIVVLQWPIG"}}, "test_in_all_cases": "glycan array binding signal (z-score within array); higher = stronger binding", "details_in_all_cases": "glycan notation: IUPAC condensed, linker removed", "key": {"[1]": {"biological_target": "Fuc(a1-2)Gal(b1-4)GlcNAc", "how_it_was_run": "(§1)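 Columns mapping to the same glycan were averaged after glycan names were converted to IUPAC-condensed notation. The data come from 3228 arrays in the Consortium for Functional Glycomics database, limited to those with an available protein sequence. Binding is reported as a within-array Z-score averaged across arrays of one protein sequence and across linkers.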"}, "[2]": {"biological_target": "Fuc(a1-2)Gal(b1-4)GlcNAc(b1-3)Gal(b1-4)GlcNAc(b1-3)Gal(b1-4)GlcNAc", "how_it_was_run": "as §1"}, "[3]": {"biological_target": "Fuc(a1-2)Gal6S(b1-4)Glc", "how_it_was_run": "as §1"}, "[4]": {"biological_target": "Fuc(a1-2)GlcNAc", "how_it_was_run": "as §1"}, "[5]": {"biological_target": "Fuc(a1-2)[GalNAc(a1-3)]Gal(b1-4)GlcNAc(b1-2)Man(a1-3)[Fuc(a1-2)[GalNAc(a1-3)]Gal(b1-4)GlcNAc(b1-2)Man(a1-6)]Man(b1-4)GlcNAc(b1-4)GlcNAc", "how_it_was_run": "as §1"}, "[6]": {"biological_target": "Fuc(a1-2)[GalNAc(a1-3)]Gal(b1-4)GlcNAc(b1-3)Gal(b1-4)GlcNAc", "how_it_was_run": "as §1"}, "[7]": {"biological_target": "Fuc(a1-3)[Gal(b1-4)]GlcNAc", "how_it_was_run": "as §1"}, "[8]": {"biological_target": "Fuc(a1-3)[Gal(b1-4)]GlcNAc(b1-2)Man(a1-3)[Fuc(a1-3)[Gal(b1-4)]GlcNAc(b1-2)Man(a1-6)]Man(b1-4)GlcNAc(b1-4)[Fuc(a1-6)]GlcNAc", "how_it_was_run": "as §1"}, "[9]": {"biological_target": "Fuc(a1-3)[GalNAc(b1-4)]GlcNAc", "how_it_was_run": "as §1"}, "[10]": {"biological_target": "Gal(a1-3)Gal(b1-3)GlcNAc", "how_it_was_run": "as §1"}, "[11]": {"biological_target": "Gal(b1-3)GlcNAc", "how_it_was_run": "as §1"}, "[12]": {"biological_target": "Gal(b1-3)GlcNAc(b1-3)Gal(b1-4)GlcNAc(b1-6)[Gal(b1-3)GlcNAc(b1-3)]Gal(b1-4)Glc", "how_it_was_run": "as §1"}, "[13]": {"biological_target": "Gal(b1-3)GlcNAc(b1-6)Gal(b1-4)GlcNAc", "how_it_was_run": "as §1"}, "[14]": {"biological_target": "Gal(b1-3)[Fuc(a1-4)]GlcNAc(b1-3)Gal(b1-4)[Fuc(a1-3)]GlcNAc", "how_it_was_run": "as §1"}, "[15]": {"biological_target": "Gal(b1-4)GlcNAc(b1-2)Man(a1-3)[Man(a1-6)]Man(b1-4)GlcNAc(b1-4)GlcNAc", "how_it_was_run": "as §1"}, "[16]": {"biological_target": "Gal(b1-4)GlcNAc(b1-2)Man(a1-6)Man(b1-4)GlcNAc(b1-4)GlcNAc", "how_it_was_run": "as §1"}, "[17]": {"biological_target": "Gal(b1-4)GlcNAc(b1-2)[Gal(b1-4)GlcNAc(b1-4)]Man(a1-3)[Gal(b1-4)GlcNAc(b1-2)Man(a1-6)]Man(b1-4)GlcNAc(b1-4)GlcNAc", "how_it_was_run": "as §1"}, "[18]": {"biological_target": "Gal(b1-4)GlcNAc(b1-2)[Gal(b1-4)GlcNAc(b1-4)]Man(a1-3)[GlcNAc(b1-4)][Gal(b1-4)GlcNAc(b1-2)[Gal(b1-4)GlcNAc(b1-6)]Man(a1-6)]Man(b1-4)GlcNAc(b1-4)GlcNAc", "how_it_was_run": "as §1"}, "[19]": {"biological_target": "Gal3S(b1-3)GlcNAc", "how_it_was_run": "as §1"}, "[20]": {"biological_target": "GlcNAc(a1-4)Gal(b1-4)GalNAc", "how_it_was_run": "as §1"}, "[21]": {"biological_target": "GlcNAc(b1-3)[GlcNAc(b1-6)]GlcNAc(b1-4)GlcNAc", "how_it_was_run": "as §1"}, "[22]": {"biological_target": "Man(a1-2)Man(a1-2)Man(a1-6)[Man(a1-3)]Man", "how_it_was_run": "as §1"}, "[23]": {"biological_target": "Man(a1-2)Man(a1-3)[Man(a1-2)Man(a1-6)]Man", "how_it_was_run": "as §1"}, "[24]": {"biological_target": "Man(a1-2)Man(a1-3)[Man(a1-2)Man(a1-6)]Man(a1-6)[Man(a1-2)Man(a1-2)Man(a1-3)]Man", "how_it_was_run": "as §1"}, "[25]": {"biological_target": "Man(a1-2)Man(a1-6)[Man(a1-3)]Man(a1-6)[Man(a1-2)Man(a1-2)Man(a1-3)]Man", "how_it_was_run": "as §1"}, "[26]": {"biological_target": "Man(a1-2)Man(a1-6)[Man(a1-3)]Man(a1-6)[Man(a1-2)Man(a1-2)Man(a1-3)]Man(b1-4)GlcNAc(b1-4)GlcNAc", "how_it_was_run": "as §1"}, "[27]": {"biological_target": "Man(a1-3)[Man(a1-6)]Man", "how_it_was_run": "as §1"}, "[28]": {"biological_target": "Man(a1-3)[Man(a1-6)]Man(a1-6)[Man(a1-2)Man(a1-3)]Man(b1-4)GlcNAc(b1-4)GlcNAc", "how_it_was_run": "as §1"}, "[29]": {"biological_target": "Man(a1-3)[Man(a1-6)]Man(a1-6)[Man(a1-3)]Man(b1-4)GlcNAc(b1-4)GlcNAc", "how_it_was_run": "as §1"}, "[30]": {"biological_target": "Man(a1-3)[Man(a1-6)]Man(b1-4)GlcNAc(b1-4)GlcNAc", "how_it_was_run": "as §1"}}, "note": "This excerpt belongs to a sample that is enriched for the strongest signals."}
{"binder": "B1", "values": [{"measurement": "glycan array binding signal (z-score)", "setting": "[1]", "value": 0.167}, {"measurement": "glycan array binding signal (z-score)", "setting": "[2]", "value": 0.018}, {"measurement": "glycan array binding signal (z-score)", "setting": "[3]", "value": -0.176}, {"measurement": "glycan array binding signal (z-score)", "setting": "[4]", "value": -0.178}, {"measurement": "glycan array binding signal (z-score)", "setting": "[5]", "value": -0.165}, {"measurement": "glycan array binding signal (z-score)", "setting": "[6]", "value": -0.296}, {"measurement": "glycan array binding signal (z-score)", "setting": "[7]", "value": -0.285}, {"measurement": "glycan array binding signal (z-score)", "setting": "[8]", "value": -0.217}, {"measurement": "glycan array binding signal (z-score)", "setting": "[9]", "value": -0.263}, {"measurement": "glycan array binding signal (z-score)", "setting": "[10]", "value": -0.284}, {"measurement": "glycan array binding signal (z-score)", "setting": "[11]", "value": -0.29}, {"measurement": "glycan array binding signal (z-score)", "setting": "[12]", "value": -0.22}, {"measurement": "glycan array binding signal (z-score)", "setting": "[13]", "value": -0.219}, {"measurement": "glycan array binding signal (z-score)", "setting": "[14]", "value": -0.086}, {"measurement": "glycan array binding signal (z-score)", "setting": "[15]", "value": 2.13}, {"measurement": "glycan array binding signal (z-score)", "setting": "[16]", "value": -0.182}, {"measurement": "glycan array binding signal (z-score)", "setting": "[17]", "value": -0.144}, {"measurement": "glycan array binding signal (z-score)", "setting": "[18]", "value": -0.22}, {"measurement": "glycan array binding signal (z-score)", "setting": "[19]", "value": 0.002}, {"measurement": "glycan array binding signal (z-score)", "setting": "[20]", "value": -0.296}, {"measurement": "glycan array binding signal (z-score)", "setting": "[21]", "value": -0.249}, {"measurement": "glycan array binding signal (z-score)", "setting": "[22]", "value": 4.07}, {"measurement": "glycan array binding signal (z-score)", "setting": "[23]", "value": 2.25}, {"measurement": "glycan array binding signal (z-score)", "setting": "[24]", "value": 4.82}, {"measurement": "glycan array binding signal (z-score)", "setting": "[25]", "value": 4.09}, {"measurement": "glycan array binding signal (z-score)", "setting": "[26]", "value": 5.06}, {"measurement": "glycan array binding signal (z-score)", "setting": "[27]", "value": 5.28}, {"measurement": "glycan array binding signal (z-score)", "setting": "[28]", "value": 5.49}, {"measurement": "glycan array binding signal (z-score)", "setting": "[29]", "value": 4.38}, {"measurement": "glycan array binding signal (z-score)", "setting": "[30]", "value": 4.23}]}
